This is an account of results in ChEMBL document CHEMBL3988442, “University of Dundee, Small-Polar-MMV Screening Library” (2021).

The target of this assay is Chromo domain-containing protein 1 (Saccharomyces cerevisiae (strain ATCC 204508 / S288c) (Baker's yeast)) (UniProt P32657). As to the kind of experiment: ScCHD-1 Enzyme Inhibition Assay. It is filed as functional. Also on record: scale not given: in the data most compounds retested in dose-response had high values. The note with it: 30 µM.
Sequence of Chromo domain-containing protein 1 (Saccharomyces cerevisiae (strain ATCC 204508 / S288c) (Baker's yeast)) (P32657 whole entry, the tested form may be a part): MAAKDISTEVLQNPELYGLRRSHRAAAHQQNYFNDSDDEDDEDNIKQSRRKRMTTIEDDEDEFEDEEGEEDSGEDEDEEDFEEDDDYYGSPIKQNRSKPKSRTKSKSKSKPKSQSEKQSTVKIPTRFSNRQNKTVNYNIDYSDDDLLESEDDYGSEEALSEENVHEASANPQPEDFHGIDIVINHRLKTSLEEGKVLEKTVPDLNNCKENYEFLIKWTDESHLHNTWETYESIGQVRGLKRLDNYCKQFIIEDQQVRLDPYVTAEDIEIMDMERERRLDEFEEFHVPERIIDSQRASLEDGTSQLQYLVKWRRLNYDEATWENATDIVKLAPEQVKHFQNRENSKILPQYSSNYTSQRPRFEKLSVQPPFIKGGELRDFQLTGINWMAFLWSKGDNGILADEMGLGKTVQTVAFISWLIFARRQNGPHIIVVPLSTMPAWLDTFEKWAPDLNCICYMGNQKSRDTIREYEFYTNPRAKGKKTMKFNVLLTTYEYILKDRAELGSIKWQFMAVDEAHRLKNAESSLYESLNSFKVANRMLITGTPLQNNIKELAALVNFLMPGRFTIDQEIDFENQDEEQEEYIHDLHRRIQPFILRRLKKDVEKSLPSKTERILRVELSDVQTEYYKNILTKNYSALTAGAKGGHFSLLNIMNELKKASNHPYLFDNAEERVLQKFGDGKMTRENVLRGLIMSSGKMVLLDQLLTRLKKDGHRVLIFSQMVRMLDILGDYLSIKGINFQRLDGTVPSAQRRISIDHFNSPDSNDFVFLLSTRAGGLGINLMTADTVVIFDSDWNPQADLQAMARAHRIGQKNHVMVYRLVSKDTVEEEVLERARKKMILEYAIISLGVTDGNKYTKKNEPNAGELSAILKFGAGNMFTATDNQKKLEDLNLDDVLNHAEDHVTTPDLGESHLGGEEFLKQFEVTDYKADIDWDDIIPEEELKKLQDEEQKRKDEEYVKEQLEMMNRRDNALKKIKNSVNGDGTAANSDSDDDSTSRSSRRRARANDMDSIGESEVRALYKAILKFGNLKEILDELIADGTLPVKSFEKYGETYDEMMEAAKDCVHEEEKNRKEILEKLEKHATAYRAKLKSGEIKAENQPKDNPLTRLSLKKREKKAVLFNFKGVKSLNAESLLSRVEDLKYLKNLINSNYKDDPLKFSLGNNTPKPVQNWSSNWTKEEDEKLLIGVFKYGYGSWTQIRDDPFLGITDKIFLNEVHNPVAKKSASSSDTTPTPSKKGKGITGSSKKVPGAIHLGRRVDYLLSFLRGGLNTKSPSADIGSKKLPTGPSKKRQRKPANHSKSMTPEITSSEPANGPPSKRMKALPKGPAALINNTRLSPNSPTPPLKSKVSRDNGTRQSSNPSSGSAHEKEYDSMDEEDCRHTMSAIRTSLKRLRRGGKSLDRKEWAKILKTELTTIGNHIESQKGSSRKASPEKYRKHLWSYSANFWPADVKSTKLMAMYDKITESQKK
For the compound `Cc1ccccc1CNC(=O)CN1CCN(Cc2nccn2C)CC1`, the Percent Effect is -9.21%. To `CCC(=O)N1CCC2(CC1)c1nc[nH]c1CCN2S(C)(=O)=O` belongs -5.69%. As to `Cc1cc(C)n(-c2cncc(NCCNC(=O)CC3CCCC3)n2)n1`, the Percent Effect was -4.7%. To `Cn1ccnc1CNC(=O)N(CCCO)C1CCCc2ccccc21` (stereo not given) belongs -9.5%; to `Cc1cccc(CCC(=O)N2CCOCC2c2c(C)n[nH]c2C)c1` (stereo not given), -2.99%; to `COc1ccc(CC(=O)N2CCCCC2Cn2cccn2)cc1OC` (stereo not given), -1.27%. With `O=C(c1ccc[nH]1)N1CCC2(CC1)C(=O)Nc1ccccc12` the figure was -5.84%; with `Cc1ccc(CN2CCCC3(COCCN(Cc4c[nH]nn4)C3)C2)o1` (stereo not given), -3.22%.

For the compound `CCSc1ccc(C(=O)Nc2c(C)nn(C(C)C)c2C)cn1`, the Percent Effect is -2.1%. For the compound `N#CC1(C(=O)N2CCN(Cc3cscn3)CC2)CCCC1`, the Percent Effect is -7.41%. Regarding `CN(C)C(CNC(=O)c1cc2c([nH]c1=O)CCCC2=O)c1ccsc1` (stereo not given), the Percent Effect was 45%. With `Cn1nccc1C1CCN(CC(O)c2cccc(F)c2)CC1` (stereo not given) the figure was -4.6%.

As to `CC(C)N1CCC(Cc2cnc(-c3cccc(C(=O)O)c3)cn2)C1` (stereo not given), the Percent Effect came to 5.67%. With `Cc1cn2c(n1)CCC(NC(=O)CCn1cncn1)C2` (stereo not given) the figure was 7.18%. To `Cc1nc(CN(Cc2cccs2)C2CCS(=O)(=O)C2)oc1C` (stereo not given) belongs 1.43%; to `c1csc(-c2nc(CN3CCOC(Cn4cccn4)C3)co2)c1` (stereo not given), -11.2%. With `CC1N(CC2CC2)C(=O)COC12CCN(Cc1nccs1)CC2` (stereo not given) the figure was -5.43%; with `Cc1nn(CC(=O)N2CCN(c3ccccc3F)CC2)c(C)c1Cl`, 1.69%; with `c1nc2c(c(C3CC3)n1)CCN(CC1CCOC1)CC2` (stereo not given), -0.123%. In the case of `Cc1nc(CN2CCCC(NCCOc3ccccc3)C2)no1` (stereo not given), the Percent Effect is -6.02%.
